Hits are enriched below; roughly 6.8% of the tested compounds scored in any of these assays.
C diff growth = inhibitors of Clostridium difficile growth; Clostridium difficile clinical isolate growth, OD600, 24 h; hits give low values; growth activity, negative = inhibition, % at 16 µg/mL (by protocol); 0.25% of 86,000 active; AID 1259249;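 active means mean growth activity at or below -80% and every replicate also at or below -80%; inconclusive means mean at or below -80% but some replicate above -80%; inactive means mean growth activity above -80%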
T cruzi growth-1 = blocks T. cruzi growth in NIH3T3 culture; T. cruzi beta-gal in NIH3T3, GalScreen luminescence, 90 h; inhibition, % at 8.34 µM; 5.9% of 77,000 active;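 active means mean inhibition above about 93%, with at least 55% of replicates each passing it, limit read from the data, passing the limit was not always enough; inconclusive means only one of those two conditions holds; inactive means neither condition holds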
Pf Dd2 inh = blocks growth of Plasmodium falciparum Dd2 parasites. P. falciparum Dd2 growth, SYBR Green, 72 h; hits give low values. 2.3% of 94,000 active. activity change, % at 10 µM; in the data active means activity change below about -80%; inconclusive means no clear call, values can overlap the other calls
T cruzi growth-2 = inhibitors of T. cruzi proliferation; T. cruzi beta-gal in NIH3T3, GalScreen luminescence, 90 h; inhibition, % at 8.35 µM; 72% of 5,600 active; shares compounds with T cruzi growth-1; AID 651739;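 active means mean replicate inhibition above about 95% and at least 55% of replicates individually reaching it, limit read from the data; inconclusive means only one of the two criteria is met; inactive means neither criterion is met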
T cruzi growth-3 = blocks T. cruzi growth in NIH3T3 host cells; shares compounds with T cruzi growth-1; T. cruzi beta-gal in NIH3T3, GalScreen luminescence, 90 h; inhibition, % at 2.09 µM; 21% of 5,600 active; AID 651740;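 active means mean inhibition above about 95%, with at least 55% of replicates also reaching it, limit read from the data; inconclusive means meets just one of the two conditions; inactive means meets neither condition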
3T3 cytotox = kills mouse NIH/3T3 fibroblasts | shares compounds with T cruzi growth-1 | NIH/3T3 viability, CellTiter-Glo ATP luminescence, 90 h | cytotoxicity (signal decrease), % at 8.35 µM | 14% of 5,600 active;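 active means mean signal decrease across replicates above about 35% based on untreated-well scatter, with enough replicates individually passing, limit read from the data; inconclusive means no rule stated though some were filed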
3T3 cytotox 2 = kills mouse NIH/3T3 fibroblasts. shares compounds with T cruzi growth-1. 56% of 5,600 active. inhibition, % at 24.9 µM. NIH/3T3 viability, CellTiter-Glo ATP luminescence, 90 h;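 active means mean loss of cell viability signal at or above a set limit, and enough replicates individually reaching it; inconclusive means meets only the mean limit or only the replicate share; inactive means meets neither condition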
Large screens that a line does not name were inactive (follow-up assays come after a bar, where shown).

COc1ccc(CN(C)C[C@H]2OCCCC[C@@H](C)Oc3ccc(NC(=O)Nc4ccc(OC)cc4)cc3C(=O)N([C@H](C)CO)C[C@@H]2C)cc1	none (no result: C diff growth)
COc1ccccc1-c1ccc([C@@H]2[C@@H](CO)N(C(=O)C3CC3)[C@H]2C#N)cc1	T cruzi growth-1 105 | T cruzi growth-2 inactive | T cruzi growth-3 inactive | 3T3 cytotox inactive | 3T3 cytotox 2 inactive
CNC[C@@H]1OCCCC[C@H](C)Oc2ccc(NS(C)(=O)=O)cc2C(=O)N([C@@H](C)CO)C[C@H]1C	none
C[C@@H]1CN([C@H](C)CO)C(=O)CCCn2cc(nn2)CO[C@H]1CN(C)Cc1ccc2c(c1)OCCO2	none (no result: C diff growth)
C[C@H]1CN([C@@H](C)CO)S(=O)(=O)c2ccc(C3=CCCCC3)cc2O[C@@H]1CN(C)S(=O)(=O)c1ccc(F)cc1	T cruzi growth-1 117 | T cruzi growth-2 inactive | T cruzi growth-3 108 | 3T3 cytotox inconclusive | 3T3 cytotox 2 55
CC(C)NC(=O)N(C)C[C@H]1Oc2ccc(NS(=O)(=O)c3ccc(F)cc3)cc2C(=O)N([C@@H](C)CO)C[C@H]1C	none
COC(=O)[C@H]1[C@H](CO)[C@H]2Cn3c(ccc(/C=C/c4ccccc4)c3=O)[C@H]2N1C(=O)c1cnccn1	T cruzi growth-1 101 | T cruzi growth-2 inactive | T cruzi growth-3 inactive | 3T3 cytotox inactive | 3T3 cytotox 2 40
C[C@@H]1CCCCO[C@H](CN(C)C(=O)CCCN(C)C)[C@@H](C)CN([C@H](C)CO)C(=O)c2cc(NS(=O)(=O)c3cccs3)ccc2O1	none
CNC[C@@H]1OCCCC[C@@H](C)Oc2ccc(NC(=O)CCCN(C)C)cc2C(=O)N([C@H](C)CO)C[C@@H]1C	none
COc1ccc(S(=O)(=O)Nc2ccc3c(c2)CC(=O)N([C@@H](C)CO)C[C@H](C)[C@@H](CN(C)Cc2ccccc2)O3)cc1	none
COc1ccc(S(=O)(=O)N2CC[C@@H]3[C@@H](CO)Nc4ccc(C5=CCCCC5)cc4[C@@H]32)cc1	none (no result: T cruzi growth-1)
C[C@@H]1CN([C@H](C)CO)S(=O)(=O)c2ccc(C#CC3CC3)cc2O[C@@H]1CN(C)Cc1ccccc1	none
CCCC#Cc1ccc2c(c1)O[C@@H](CN(C)Cc1cncnc1)[C@H](C)CN([C@H](C)CO)S2(=O)=O	none
CO[C@H](CN(C)Cc1nccs1)[C@H](C)CN([C@@H](C)CO)S(=O)(=O)c1ccc(F)cc1	none (no result: C diff growth)
C[C@H]1CN([C@@H](C)CO)C(=O)c2cccc(NS(=O)(=O)c3ccc(Cl)cc3)c2O[C@@H]1CN(C)Cc1ccc(C(F)(F)F)cc1	none
COc1ccc(NC(=O)Nc2ccc3c(c2)C(=O)N([C@@H](C)CO)C[C@@H](C)[C@@H](CN(C)C(=O)Nc2ccc(OC)cc2)OCCCC[C@@H](C)O3)cc1	none (no result: C diff growth)
CCC(=O)Nc1ccc2c(c1)C(=O)N(C)[C@@H]1CC[C@@H](CC(=O)N[C@@H](C)c3ccccc3)O[C@H]1CO2	none
COc1cccc(C#Cc2ccc([C@H]3[C@@H](CO)N4C(=O)CN(C(C)=O)C[C@@H]34)cc2)c1	none (no result: T cruzi growth-1)
COCCNC(=O)C[C@H]1CC[C@H]2[C@@H](COc3ccc(NC(=O)c4cc(C)on4)cc3C(=O)N2C)O1	none
C[C@H](CO)N1C[C@H](C)[C@@H](CN(C)C(=O)Nc2ccccc2F)Oc2ncc(/C=C/c3ccccc3)cc2C1=O	T cruzi growth-1 118 | T cruzi growth-2 112 | T cruzi growth-3 inactive | 3T3 cytotox inactive | 3T3 cytotox 2 inactive
O=C(NCC1CCCCC1)[C@@H]1[C@@H](CO)[C@@H]2Cn3c(cccc3=O)[C@@H]2N1C(=O)CC1CC1	none (no result: Pf Dd2 inh)
COc1cccc(S(=O)(=O)N(C)C[C@@H]2OCc3ccccc3-c3ccccc3C(=O)N([C@@H](C)CO)C[C@@H]2C)c1	T cruzi growth-1 105 | T cruzi growth-2 inactive | T cruzi growth-3 inactive | 3T3 cytotox inactive | 3T3 cytotox 2 inactive
CC(C)NC(=O)N(C)C[C@@H]1Oc2ncc(C#CCC3CCCC3)cc2C(=O)N([C@H](C)CO)C[C@H]1C	none (no result: Pf Dd2 inh)
CCC(=O)N(C)C[C@@H]1Oc2cc(C3=CCCCC3)ccc2S(=O)(=O)N([C@@H](C)CO)C[C@H]1C	none (no result: C diff growth)
Cc1noc(C)c1S(=O)(=O)N(C)C[C@@H]1OCCCC[C@@H](C)Oc2ccc(NS(=O)(=O)c3ccc(Cl)cc3)cc2C(=O)N([C@@H](C)CO)C[C@H]1C	none
COc1ccc(NC(=O)Nc2ccc3c(c2)C(=O)N([C@@H](C)CO)C[C@H](C)[C@@H](CN(C)S(=O)(=O)c2ccc(Cl)cc2)OCCCC[C@@H](C)O3)cc1	T cruzi growth-1 107 | T cruzi growth-2 109 | T cruzi growth-3 112 | 3T3 cytotox inactive | 3T3 cytotox 2 inactive
C[C@@H]1CN([C@@H](C)CO)C(=O)c2cc(NC(=O)c3ccccc3)ccc2O[C@@H](C)CCCCO[C@H]1CN(C)Cc1ccncc1	T cruzi growth-1 101 | T cruzi growth-2 109 | T cruzi growth-3 inactive | 3T3 cytotox inactive | 3T3 cytotox 2 inactive
CO[C@@H]1CN(C)C(=O)c2cc(NS(=O)(=O)c3cn(C)cn3)ccc2OC[C@@H](C)N(C)C[C@H]1C	none
CCCC#Cc1ccc2c(c1)O[C@@H](CN(C)C(=O)c1ccncc1)[C@@H](C)CN([C@@H](C)CO)S2(=O)=O	T cruzi growth-1 108.3 | T cruzi growth-2 105.8 | T cruzi growth-3 inactive | 3T3 cytotox inactive | 3T3 cytotox 2 49.3
C[C@H](CO)N1C[C@H](C)[C@@H](CN(C)C(=O)Nc2cc(F)ccc2F)Oc2cc(-c3cccc(F)c3)ccc2S1(=O)=O	T cruzi growth-1 107 | T cruzi growth-2 111 | T cruzi growth-3 inactive | 3T3 cytotox inactive | 3T3 cytotox 2 32
C[C@H](O)C#Cc1ccc([C@H]2[C@H](CO)N3CCCCN(C(=O)c4cccc(F)c4)C[C@@H]23)cc1	T cruzi growth-1 100 | T cruzi growth-2 inactive | T cruzi growth-3 inactive | 3T3 cytotox inactive | 3T3 cytotox 2 64
CN(C)C(=O)c1cccc(-c2ccc([C@H]3[C@@H](CO)N4CCCCN(C(=O)C5CCC5)C[C@@H]34)cc2)c1	T cruzi growth-1 105.3 | T cruzi growth-2 inactive | T cruzi growth-3 inactive | 3T3 cytotox inactive | 3T3 cytotox 2 inactive
COc1ccc(C#Cc2ccc3c(c2)O[C@H](CN(C)S(=O)(=O)c2ccccc2F)[C@H](C)CN([C@@H](C)CO)S3(=O)=O)cc1	none (no result: T cruzi growth-1)
O=C(Nc1ccccc1Cl)N1C[C@H]2[C@@H](c3ccccc31)[C@@H](CO)N2Cc1ccccc1	none
C[C@@H]1CCCCO[C@H](CN(C)C(=O)c2ccccc2)[C@H](C)CN([C@@H](C)CO)C(=O)c2cc(NC(=O)Nc3ccc(C(F)(F)F)cc3)ccc2O1	T cruzi growth-1 inconclusive | T cruzi growth-2 101.0 | T cruzi growth-3 111.6 | 3T3 cytotox inactive | 3T3 cytotox 2 48.5
C[C@@H]1CCCCO[C@@H](CN(C)CC2CCCCC2)[C@@H](C)CN([C@@H](C)CO)C(=O)c2cc(NC(=O)Nc3ccc(C(F)(F)F)cc3)ccc2O1	T cruzi growth-1 99 | T cruzi growth-2 inconclusive | T cruzi growth-3 112 | 3T3 cytotox 122 | 3T3 cytotox 2 103
C[C@H]1CN([C@@H](C)CO)S(=O)(=O)c2ccc(-c3ccccc3)cc2O[C@H]1CN(C)S(=O)(=O)c1ccccc1F	T cruzi growth-1 119 | T cruzi growth-2 103 | T cruzi growth-3 103 | 3T3 cytotox inactive | 3T3 cytotox 2 46
